# Experimental data reported in the supplement of paper PMC10037445.
# In all, about 2,900 compounds were measured (“NF-kB SEAP reporter activity, fold change vs agonist alone”: median about 0.99, highest 2% from about 2.6 on). Many of the other results were omitted from the sample, so the highest values are more common in it than they were.
# Key:
# RAW-Dual [1] = assay: NF-kB SEAP reporter activity, fold change vs agonist alone; cytotoxicity flag (confluency mask): cytotoxic (confluency <70% of control); higher = enhanced NF-kB activity
# How it was run: (§1)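 Cytotoxic wells were those whose IncuCyte confluency was below 70% of agonist controls in both mask sets. The cells were RAW-Dual macrophages at 50,000 cells/well in DMEM on 384-well plates, dosed with 50 nL of library stock by pin tool, stimulated with a PRR agonist 1 h later, and kept at 37 °C, 5% CO2 for 20 hours. IRF and NF-κB reporter activity, as fold change over agonist-alone wells, came from supernatant read by QuantiLuc luminescence and QuantiBlue absorbance, respectively.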
# RAW-Dual [2] = assay: NF-kB SEAP reporter activity, fold change vs agonist alone; higher = enhanced NF-kB activity
# How it was run: as §1
# RAW-Dual [3] = assay: NF-kB SEAP reporter activity, fold change vs agonist alone; cytotoxicity flag (confluency mask): not cytotoxic; higher = enhanced NF-kB activity
# How it was run: as §1
# [4] = agonist: ODN 1826 (TLR9) 0.5 ug/mL
# [5] = agonist: Pam2CSK4 (TLR2/6) 0.1 ug/mL
# [6] = agonist: Pam3CSK4 (TLR2/1) 0.1 ug/mL
# [7] = library stock concentration (final ~1000-fold dilution): 10 mM, cytotoxicity flag (confluency mask): not cytotoxic, agonist: Imiquimod (TLR7) […]
# [8] = library stock concentration (final ~1000-fold dilution): 10 mM, cytotoxicity flag (confluency mask): not cytotoxic, agonist: MPLA (TLR4) […]
# [9] = library stock concentration (final ~1000-fold dilution): 10 mM, cytotoxicity flag (confluency mask): cytotoxic (confluency <70% of control), agonist: Imiquimod (TLR7) […]
# [10] = library stock concentration (final ~1000-fold dilution): 10 mM, cytotoxicity flag (confluency mask): cytotoxic (confluency <70% of control), agonist: MPLA (TLR4) […]
smiles,measurement,setting,value
COc1cc2c(Oc3ccc4[nH]c(C)cc4c3F)ncnc2cc1OCCCN1CCCC1 (library stock concentration (final ~1000-fold dilution): 10 mM),NF-kB SEAP reporter activity,RAW-Dual [1]; agonist: LPS (TLR4) 0.1 ug/mL,0.671
same,NF-kB SEAP reporter activity,RAW-Dual [1]; [4],0.212
same,NF-kB SEAP reporter activity,RAW-Dual [1]; [5],1.03
same,NF-kB SEAP reporter activity,RAW-Dual [1]; [6],1.37
COc1cc2c(Oc3ccc4[nH]c(C)cc4c3F)ncnc2cc1OCCCN1CCCC1.O=C(O)/C=C\C(=O)O (library stock concentration (final ~1000-fold dilution): 10 mM),NF-kB SEAP reporter activity,RAW-Dual [1]; agonist: LPS (TLR4) 0.1 ug/mL,2.81
same,NF-kB SEAP reporter activity,RAW-Dual [1]; [4],0.402
same,NF-kB SEAP reporter activity,RAW-Dual [1]; [5],1.61
same,NF-kB SEAP reporter activity,RAW-Dual [1]; [6],1.15
Cl.Nc1ccc(N=Nc2ccccc2)c(N)n1,NF-kB SEAP reporter activity,RAW-Dual [2]; [7],1.1
same,NF-kB SEAP reporter activity,RAW-Dual [2]; [8],1.08
Cl.Nc1ccc(N=Nc2ccccc2)c(N)n1 (library stock concentration (final ~1000-fold dilution): 10 mM),NF-kB SEAP reporter activity,RAW-Dual [3]; agonist: LPS (TLR4) 0.1 ug/mL,1.22
same,NF-kB SEAP reporter activity,RAW-Dual [3]; [4],0.928
same,NF-kB SEAP reporter activity,RAW-Dual [3]; [5],1.09
same,NF-kB SEAP reporter activity,RAW-Dual [3]; [6],0.933
Nc1nc(=O)n(C2CSC(CO)O2)cc1F (centres undefined) (library stock concentration (final ~1000-fold dilution): 10 mM),NF-kB SEAP reporter activity,RAW-Dual [3]; agonist: LPS (TLR4) 0.1 ug/mL,0.99
same,NF-kB SEAP reporter activity,RAW-Dual [3]; [4],1.1
same,NF-kB SEAP reporter activity,RAW-Dual [3]; [5],1.1
same,NF-kB SEAP reporter activity,RAW-Dual [3]; [6],1.13
Nc1nc(=O)n(C2CSC(CO)O2)cc1F (centres undefined),NF-kB SEAP reporter activity,RAW-Dual [2]; [7],0.983
same,NF-kB SEAP reporter activity,RAW-Dual [2]; [8],1.14
CCC(C)SSc1ncc[nH]1 (centres undefined) (library stock concentration (final ~1000-fold dilution): 10 mM),NF-kB SEAP reporter activity,RAW-Dual [3]; agonist: LPS (TLR4) 0.1 ug/mL,4.74
same,NF-kB SEAP reporter activity,RAW-Dual [3]; [4],2.67
same,NF-kB SEAP reporter activity,RAW-Dual [3]; [5],1.44
same,NF-kB SEAP reporter activity,RAW-Dual [3]; [6],2.7
CCC(C)SSc1ncc[nH]1 (centres undefined),NF-kB SEAP reporter activity,RAW-Dual [2]; [7],1.51
same,NF-kB SEAP reporter activity,RAW-Dual [2]; [8],1.85
Cc1[nH]c(/C=C2\C(=O)Nc3ccc(S(=O)(=O)Cc4c(Cl)cccc4Cl)cc32)c(C)c1C(=O)N1CCCC1CN1CCCC1 (centres undefined) (library stock concentration (final ~1000-fold dilution): 10 mM),NF-kB SEAP reporter activity,RAW-Dual [1]; agonist: LPS (TLR4) 0.1 ug/mL,0.658
same,NF-kB SEAP reporter activity,RAW-Dual [1]; [4],1.39
same,NF-kB SEAP reporter activity,RAW-Dual [1]; [5],0.551
same,NF-kB SEAP reporter activity,RAW-Dual [1]; [6],0.886
Cc1[nH]c(/C=C2\C(=O)Nc3ccc(S(=O)(=O)Cc4c(Cl)cccc4Cl)cc32)c(C)c1C(=O)N1CCCC1CN1CCCC1 (centres undefined),NF-kB SEAP reporter activity,RAW-Dual [2]; [9],2.04
same,NF-kB SEAP reporter activity,RAW-Dual [2]; [10],1.3
CC(C)Oc1ccc(C(=O)NC(CNC(=O)CN(C)C)Cc2ccc(-c3cn4cccc(C(C)O)c4n3)cc2)cc1Cl (centres undefined),NF-kB SEAP reporter activity,RAW-Dual [2]; [7],1.37
same,NF-kB SEAP reporter activity,RAW-Dual [2]; [8],1.39
CC(C)Oc1ccc(C(=O)NC(CNC(=O)CN(C)C)Cc2ccc(-c3cn4cccc(C(C)O)c4n3)cc2)cc1Cl (centres undefined) (library stock concentration (final ~1000-fold dilution): 10 mM),NF-kB SEAP reporter activity,RAW-Dual [3]; agonist: LPS (TLR4) 0.1 ug/mL,0.934
same,NF-kB SEAP reporter activity,RAW-Dual [3]; [4],0.199
same,NF-kB SEAP reporter activity,RAW-Dual [3]; [5],1.02
same,NF-kB SEAP reporter activity,RAW-Dual [3]; [6],1.03
Nc1ncnc2c1c(I)cn2C1OC(CO)C(O)C1O (centres undefined) (library stock concentration (final ~1000-fold dilution): 10 mM),NF-kB SEAP reporter activity,RAW-Dual [1]; agonist: LPS (TLR4) 0.1 ug/mL,0.213
same,NF-kB SEAP reporter activity,RAW-Dual [1]; [4],0.195
same,NF-kB SEAP reporter activity,RAW-Dual [1]; [5],0.0844
same,NF-kB SEAP reporter activity,RAW-Dual [1]; [6],0.123
Nc1ncnc2c1c(I)cn2C1OC(CO)C(O)C1O (centres undefined),NF-kB SEAP reporter activity,RAW-Dual [2]; [9],0.145
same,NF-kB SEAP reporter activity,RAW-Dual [2]; [10],0.26
C=C1CCC(O)CC1=CC=C1CCCC2(C)C1CCC2C(C)CCCC(C)C (centres undefined),NF-kB SEAP reporter activity,"RAW-Dual [2]; library stock concentration (final ~1000-fold dilution): 1 mM, cytotoxicity flag (confluency mask): not cytotoxic, agonist: Imiquimod (TLR7) […]",1.17
same,NF-kB SEAP reporter activity,"RAW-Dual [2]; library stock concentration (final ~1000-fold dilution): 1 mM, cytotoxicity flag (confluency mask): not cytotoxic, agonist: MPLA (TLR4) […]",0.651
C=C1CCC(O)CC1=CC=C1CCCC2(C)C1CCC2C(C)CCCC(C)C (centres undefined) (library stock concentration (final ~1000-fold dilution): 1 mM),NF-kB SEAP reporter activity,RAW-Dual [3]; agonist: LPS (TLR4) 0.1 ug/mL,0.593
same,NF-kB SEAP reporter activity,RAW-Dual [3]; [4],1.12
same,NF-kB SEAP reporter activity,RAW-Dual [3]; [5],1.12
same,NF-kB SEAP reporter activity,RAW-Dual [3]; [6],1.27
O=C(O)CCN1C(=O)C(=Cc2ccc(-c3ccc([N+](=O)[O-])cc3)o2)SC1=S,NF-kB SEAP reporter activity,RAW-Dual [2]; [7],0.675
same,NF-kB SEAP reporter activity,RAW-Dual [2]; [8],0.731
O=C(O)CCN1C(=O)C(=Cc2ccc(-c3ccc([N+](=O)[O-])cc3)o2)SC1=S (library stock concentration (final ~1000-fold dilution): 10 mM),NF-kB SEAP reporter activity,RAW-Dual [3]; agonist: LPS (TLR4) 0.1 ug/mL,0.807
same,NF-kB SEAP reporter activity,RAW-Dual [3]; [4],0.649
same,NF-kB SEAP reporter activity,RAW-Dual [3]; [5],0.104
same,NF-kB SEAP reporter activity,RAW-Dual [3]; [6],0.296
COc1ccc(-c2ccc3c(N4CCOCC4)nc(N4CC(C)OC(C)C4)nc3n2)cc1CO (centres undefined),NF-kB SEAP reporter activity,RAW-Dual [2]; [7],0.91
same,NF-kB SEAP reporter activity,RAW-Dual [2]; [8],0.935
COc1ccc(-c2ccc3c(N4CCOCC4)nc(N4CC(C)OC(C)C4)nc3n2)cc1CO (centres undefined) (library stock concentration (final ~1000-fold dilution): 10 mM),NF-kB SEAP reporter activity,RAW-Dual [3]; agonist: LPS (TLR4) 0.1 ug/mL,0.793
same,NF-kB SEAP reporter activity,RAW-Dual [3]; [4],0.836
same,NF-kB SEAP reporter activity,RAW-Dual [3]; [5],0.365
same,NF-kB SEAP reporter activity,RAW-Dual [3]; [6],0.707
Cl.O=c1n(CCCN2CCN(c3cccc(Cl)c3)CC2)nc2ccccn12,NF-kB SEAP reporter activity,"RAW-Dual [2]; library stock concentration (final ~1000-fold dilution): 2 mM, cytotoxicity flag (confluency mask): not cytotoxic, agonist: Imiquimod (TLR7) […]",1.05
same,NF-kB SEAP reporter activity,"RAW-Dual [2]; library stock concentration (final ~1000-fold dilution): 2 mM, cytotoxicity flag (confluency mask): not cytotoxic, agonist: MPLA (TLR4) […]",1.08
O=c1n(CCCN2CCN(c3cccc(Cl)c3)CC2)nc2ccccn12,NF-kB SEAP reporter activity,RAW-Dual [2]; [7],2.36
same,NF-kB SEAP reporter activity,RAW-Dual [2]; [8],2.42
O=c1n(CCCN2CCN(c3cccc(Cl)c3)CC2)nc2ccccn12 (library stock concentration (final ~1000-fold dilution): 10 mM),NF-kB SEAP reporter activity,RAW-Dual [3]; agonist: LPS (TLR4) 0.1 ug/mL,2.72
same,NF-kB SEAP reporter activity,RAW-Dual [3]; [4],1.65
same,NF-kB SEAP reporter activity,RAW-Dual [3]; [5],1.15
same,NF-kB SEAP reporter activity,RAW-Dual [3]; [6],1.22
CCc1nn(CCCN2CCN(c3cccc(Cl)c3)CC2)c(=O)n1CCOc1ccccc1.Cl (library stock concentration (final ~1000-fold dilution): 10 mM),NF-kB SEAP reporter activity,RAW-Dual [3]; agonist: LPS (TLR4) 0.1 ug/mL,0.981
same,NF-kB SEAP reporter activity,RAW-Dual [3]; [4],0.799
same,NF-kB SEAP reporter activity,RAW-Dual [3]; [5],0.822
same,NF-kB SEAP reporter activity,RAW-Dual [3]; [6],0.646
CCc1nn(CCCN2CCN(c3cccc(Cl)c3)CC2)c(=O)n1CCOc1ccccc1.Cl,NF-kB SEAP reporter activity,RAW-Dual [2]; [8],0.878
Cl.O=c1n(CCCN2CCN(c3cccc(Cl)c3)CC2)nc2ccccn12 (library stock concentration (final ~1000-fold dilution): 2 mM),NF-kB SEAP reporter activity,RAW-Dual [3]; agonist: LPS (TLR4) 0.1 ug/mL,1.15
same,NF-kB SEAP reporter activity,RAW-Dual [3]; [4],1.04
same,NF-kB SEAP reporter activity,RAW-Dual [3]; [5],1.1
same,NF-kB SEAP reporter activity,RAW-Dual [3]; [6],1.37
